Data on 40 compounds can be found in PubChem BioAssay (NCI).

Each structure is given as a SMILES string. About 83,000 compounds went through this panel and 20% of them were active in at least one assay; those are over-represented in the sample as a whole.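 In brief: 96-well plates, 48 h treatment, single concentration, percent growth endpoint.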 Values without a mark were called inactive. Activity calls are given as the source filed them.

The experiment relates to UO-31 renal. The experiment in a line: NCI-60 one-dose screen, 48 h (100 = growth as untreated, 0 = no growth, -100 = all killed). The settings on record: 10 µM unless noted. On the procedure:
Growth inhibition of the UO-31 human tumor cell line is measured as a screen for anti-cancer activity. Cells are grown in 96 well plates and exposed to the test compound for 48 hours. Compounds are tested at a single concentration, which is 10^-5 M for most compounds. The reported endpoint is percent growth (GI% or GIPRCNT), where numbers from 0 - 100% represent growth inhibition, and numbers from -100% - 0 represent cell death. For example, a value of 40 represents 60% growth inhibition. A value of 0 means no net growth occurred over the course of the experiment. A value of -40 indicates 40% of cells at the beginning of the experiment died by the end of the experiment. A value of -100 means all cells are dead at the end of the experiment.
NCI-60 Human Tumor Cell Lines Screen was performed using the standard one-dose NCI protocol, which is described in more detail at https://dtp.cancer.gov/discovery_development/nci-60/default.htm.
Compounds with GIPRCNT values below 10 were considered active. Activity score was based on GIPRCNT using the following formula: […]
Score is 0 for GIPRCNT values of 100 or above, 50 for GIPRCNT values of 0, and 100 for GIPRCNT values of -100.
As to `O=C1CNCCN1`, the growth is 91.7%. The figure for `COc1ccccc1CNc1nc(N)nc2[nH]c3ccc(O)cc3c12` is 59.6%; for `COc1cc2[nH]c(C(=O)c3cc(OC)c(OC)c(OC)c3)c(N)c2cc1C#CC1CC1` it is 38.2%; for `Cn1c(=O)c2c(ncn2CCC(=O)Nc2ccc(F)cc2)n(C)c1=O` it is 90%.

In the case of `COc1cc(OC)c2c(c1)c1nc3cc(C)c(C)cc3nc1n2CCN(C)C`, the growth is 74.1%. The figure for `CCOc1ccc(NC(=O)c2ccoc2COc2ccccc2)cc1` is 79.8%.

Turning to `COc1ccc(OCC(CO)N2CCN(c3ccccc3)CC2)cc1` (stereo not given), the growth was 86.4%. The figure for `COc1cc(/C=C/c2cc(/C=C/c3ccc(O)c(OC)c3)n(-c3ccc(Cl)cc3)c(=O)n2)ccc1O` is 64.9%. Regarding `Fc1ccc2nc(-c3cc(-c4ccc5c(c4)OCO5)n[nH]3)[nH]c2c1`, the growth was 73.4%.

Take `CCN1CCN(C(=O)[C@]23CCC(C)(C)C[C@H]2C2=CC[C@@H]4[C@@]5(C)CC/C(=N/O)C(C)(C)[C@@H]5CC[C@@]4(C)[C@]2(C)CC3)CC1`: the growth is 37%. The figure for `Clc1ccccc1-c1nc(Nc2nc3ccccc3s2)nc(C(Cl)(Cl)Cl)n1` is 14.3%; for `CCC(=O)c1c(C)[nH]c(C)c1C` it is 67.1%; for `CC(=O)O[C@H]1CC[C@@]2(C)C(=CC[C@@H]3[C@@H]2CC[C@]2(C)C(=O)N(O)C(=O)C[C@@H]32)C1` it is 97.4%. The figure for `CCCC1CCCCN1C(=O)OCC(C)C` (stereo not given) is 74.5%; for `Oc1ccc(CCC2CCCC(CCc3ccc(OCCF)cc3)N2)cc1` (stereo not given) it is 72%.

On to `Brc1ccc2c(c1)c(-c1nc(-c3c[nH]c4ncccc34)cs1)cn2CCCN1CCCCC1`, for which the growth was -52% (active). The figure for `CCN1CCN(C(=O)[C@]23CC[C@@H](C)[C@H](C)[C@H]2C2=CC[C@@H]4[C@@]5(C)C/C(=C/c6cccc(OC)c6OC)C(=O)C(C)(C)[C@@H]5CC[C@@]4(C)[C@]2(C)CC3)CC1` is 30.3%. The figure for `C(=C\c1c[nH]c2ccccc12)/c1ccc2ccccc2n1` is 23.6%; for `c1ccc(-c2nc(Nc3ccc(-c4nc5ccccc5[nH]4)cc3)nc(N3CCOCC3)n2)cc1` it is -60.6% (active); for `Cn1c(/C(C#N)=C/c2ccc3ccccc3c2)cc2ccccc21` it is 57.5%. The figure for `Nc1nc2c(c(=O)[nH]1)C(c1ccc3c(c1)OCO3)C=C(C(=O)O)N2` (stereo not given) is 102%; for `COCCNC1=C(Cl)C(=O)c2ccccc2C1=O` it is 115%; for `Cc1ccncc1C(=O)O` it is 88.7%. As to `O=C1c2cc3c(cc2-c2c1c1ccc(Cl)cc1c(=O)n2C[C@H](O)[C@@H](O)[C@H](O)CO)OCO3`, the growth was -71.6% (active). As for `COc1ccc(NC(=S)N/N=C/c2ccccc2SSCCC(=O)OC[C@H]2O[C@H](O)[C@H](O)[C@@H](O)[C@@H]2O)cc1`, the growth is 81.4%. The figure for `Cc1cccc(C)c1NC(=O)CSC(=S)N1CCN(CCOCCO)CC1` is 89.7%; for `COc1cc2nc(Cl)nc(Nc3cccc(C(=O)/C=C/c4ccc(Cl)cc4)c3)c2cc1OC` it is 57.1%; for `Cc1ccc(Sc2sc(-c3ccccc3)nc2[P+](c2ccccc2)(c2ccccc2)c2ccccc2)cc1` it is -39.1% (active). Turning to `C=C1C(=O)O[C@H]2[C@H]1CC/C(Cn1cc(-c3ccc(OC)cc3)nn1)=C\CC[C@@]1(C)O[C@@H]21`, the growth was -86.2% (active).

For `c1ccc2c(-c3nc(-c4c[nH]c5ncccc45)cs3)c[nH]c2c1`, the growth was 52.5%.

On to `OCC12CCCC(CO)(COC1)C2O` (stereo not given), for which the growth was 91.1%.

Take `CCN(CC)CCCCCCNc1ccnc2cc(Cl)ccc12`: the growth was 86.1%. The figure for `COc1cccc(NC(=O)c2sc3nc4c(cc3c2N)C(=O)CCC4)c1` is 52.3%; for `N#C/C(=C\c1ccc(-c2ccccc2)o1)c1nc(-c2ccco2)cs1` it is 55.2%; for `CC(=O)O[C@H]1CC[C@@]2(C)[C@@H](CC[C@@H]3[C@@H]2CC(=O)[C@@]2(C)[C@H]3C[C@@H](C3CCCC3=O)[C@@H]2C(C)=O)C1` (stereo not given in full) it is 88.3%. Consider `COc1ccc(-c2cc(/C=C/C(=O)c3ccc(OC)c(OC)c3)[nH]n2)cc1`, for which the growth is 36.4%. The figure for `C=C(C)[C@@H]1CC[C@]2(C(=O)N3CCN(CC)CC3)CC[C@]3(C)[C@H](CC[C@@H]4[C@@](C)(CCC(=O)N5CCN(CC)CC5)[C@H](C(=C)C)CC[C@]43C)[C@@H]12` is 28.2%; for `C=C(C)[C@@H]1CC[C@]2(c3nnc(-c4ccncc4)o3)CC[C@]3(C)[C@H](CC[C@@H]4[C@@]5(C)CCC(=O)NC(C)(C)[C@@H]5CC[C@]43C)[C@@H]12` it is 76.6%. Turning to `CCCCCCCN(CCCCCCC)C(=N)c1ccnc2ccccc12`, the growth was -62.5% (active). The figure for `Cc1cccc(C)c1NCc1nc(-c2ccccc2)n[nH]1` is 90.6%.
